Compound activity as filed in PubChem.
Shown are actives, neighbours in structure and some others; about 3.2% of the full set was active somewhere.
RGS12 GoLoco inh = RGS12 GoLoco-Gai1 interaction inhibition; Gai1:RGS12 GoLoco peptide FP, rhodamine, 10 min; actives 0.44% (n = 230,000); Potency, µM (series often up to 61.6 µM), without a hit: top-dose activity, negative = inhibition, hits mostly inhibitors; active = well fitted inhibition curve with a large enough effect, not every such curve was filed as active; inactive = no such curve, though single readings can be large or run the other way; also: nearly all actives have a fitted effect of over 30% in size
Target sequence (P63096 whole entry, looked up): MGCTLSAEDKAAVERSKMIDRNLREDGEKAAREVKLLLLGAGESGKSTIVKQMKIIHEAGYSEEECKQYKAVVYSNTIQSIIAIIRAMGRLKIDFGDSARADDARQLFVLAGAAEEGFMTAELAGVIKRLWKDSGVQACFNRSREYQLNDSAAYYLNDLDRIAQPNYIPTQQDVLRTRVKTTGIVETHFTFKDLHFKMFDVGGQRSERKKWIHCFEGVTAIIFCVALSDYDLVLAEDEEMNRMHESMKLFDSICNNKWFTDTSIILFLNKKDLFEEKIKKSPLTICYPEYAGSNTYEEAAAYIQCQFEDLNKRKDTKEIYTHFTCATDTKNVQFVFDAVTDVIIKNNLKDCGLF
Tau fibril FP = tau fibrillization inhibition (FP); P10636; K18 P301L tau heparin fibrillization, Alexa594 FP, 6 h; Potency, µM (top dose mostly 57.7 µM), for the others: at the highest dose activity, negative = inhibition, actives largely listed as inhibitors; actives 0.39% (n = 280,000); AID 1468; also: nearly all actives have a fitted effect of over 55% in size
Target sequence (P10636 561-689 P618L limits assumed): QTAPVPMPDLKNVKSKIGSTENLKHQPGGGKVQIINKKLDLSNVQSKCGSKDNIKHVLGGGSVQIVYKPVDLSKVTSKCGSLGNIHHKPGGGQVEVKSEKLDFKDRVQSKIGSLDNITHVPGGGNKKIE
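Compound effects on tau fibrillization are measured by Alexa 594 fluorescence polarization (ex 555, em 632 nm). K18 P301L tau is used at 15 uM with 0.24 uM labeled tracer, and 20 uM heparin induces aggregation over 6 hr at 37 C.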
TR SRC2 fluor cs = alters Texas Red total fluorescence, flagging assay interference | TRb/SRC2 Texas Red total fluorescence interference | Potency, µM (highest dose often 106 µM), for inactives: at the highest dose fluorescence change, negative = quenching | actives 0.29% (n = 280,000) | AID 1479; active = well fitted curve in either direction with a large enough effect; inconclusive = small, poorly fitted or top-dose-only effect
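Flags fluorescent or light-absorbing compounds by total fluorescence, S + 2P, at 555 nm excitation and 632 nm emission. Mixture: 20 nM Texas Red SRC2 peptide, 0.6 uM human TRb LBD, 1 uM T3, 5% DMSO; compound exposure 5 h at ambient temperature.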
Tau ThT inhib = blocks human tau fibril formation measured by thioflavin T; P10636; recombinant tau K18 P301L, heparin-induced fibrillization, ThT fluorescence; Potency, µM (highest dose often 57.4 µM), for the others: at the highest dose activity, negative = inhibition, usual class: inhibitors; actives 2.1% (n = 270,000); AID 1460; also: nearly all actives have a fitted effect of over 55% in size
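Heparin-induced fibrillization of the P301L-mutant K18 repeat-domain fragment of human tau was followed by ThT binding in quantitative high-throughput format.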
Tau fluor cs = counter-screen for tau fibril formation inhibitors; actives 0.93% (n = 280,000); tau K18 P301L Alexa594 fluorescence, heparin fibrillization; Potency, µM (titrated, usually from 57.7 µM), inactives show top-dose activity change, negative = decrease; AID 1463; also: nearly all actives have a fitted effect of over 55% in size
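Human tau K18 P301L (15 uM unlabeled, 0.24 uM Alexa 594-labeled) in 100 mM sodium acetate pH 7 with 20 uM heparin, 6 hr at 37 C. ThT 30 uM added, 1 hr ambient; Alexa 594 FP and total fluorescence read at 555/632 nm.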
TRb SRC2 PPI = TRbeta-SRC2 interaction inhibition; P10828; TRbeta-SRC2 peptide binding, fluorescence polarization; receptor liganded with 1 µM T3; Potency, µM (highest dose often 106 µM), for the others: at the highest dose activity change, negative = inhibition, actives largely listed as inhibitors; actives 0.065% (n = 280,000); AID 1469;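 also: plate controls were bound peptide for no effect and peptide without receptor for full effect; nearly all actives have a fitted effect of over 50% in size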
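Compounds were added to 0.6 uM TRb ligand-binding domain and 20 nM Texas Red-labeled SRC2 peptide in Tris buffer containing 1 uM T3, incubated 5 hr at ambient temperature, then read by fluorescence polarization.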
Starred values were filed as active, the others as inactive; ! = a repeat was not active; [ ] = dose if it differs, or a comment. Unless noted, calls follow the shape of the dose curve; as a rule, active = well fitted curve in the direction sought with a large enough effect; inconclusive = small, poorly fitted or top-dose-only effect, or another doubt; inactive = no such curve, though single readings can be large; an effect the other way counts as inactive or inconclusive. Unless noted, % is scaled to controls: 0 for no effect and ±100 for the full control effect; potency is read from the fitted curve at half-maximal effect.

Results for N=C(N)c1c(O)n(C2CCCCC2)c(=O)n(C2CCCCC2)c1=O ?
RGS12 GoLoco inh: 7%; Tau fibril FP: 28µM*; TR SRC2 fluor cs: -1%; Tau ThT inhib: 0%; Tau fluor cs: inconclusive; TRb SRC2 PPI: 4%

How did CCOc1cccc(=NC2CCCCC2)c2c(C)n(C)c(C)c12 do in these assays?
RGS12 GoLoco inh: 8%; Tau fibril FP: 0%; TR SRC2 fluor cs: 3%; Tau ThT inhib: 13µM*; Tau fluor cs: -4%; TRb SRC2 PPI: -3%

Results for CC(C)(C)OOC(C)(C)c1ccc(C(C)(C)OOC(C)(C)C)cc1 ?
TR SRC2 fluor cs: -5%[201 µM]; TRb SRC2 PPI: 1%[201 µM]

How did CC1(C)Cc2cccc(O)c2O1 do in these assays?
TR SRC2 fluor cs: -2%[201 µM]; TRb SRC2 PPI: 3%[201 µM]

How did O=[N+]([O-])c1ccc(N2CCCNCC2)c2ncccc12 do in these assays?
RGS12 GoLoco inh: -1%; Tau fibril FP: 1%; TR SRC2 fluor cs: -1%; Tau ThT inhib: inconclusive; Tau fluor cs: -4%; TRb SRC2 PPI: 8%

What do the screens show for `CCOP(=O)(OCC)C1(O)C(=O)Nc2ccccc21` (stereo unspecified)?
RGS12 GoLoco inh: 4%; Tau fibril FP: 1%; TR SRC2 fluor cs: -1%; Tau ThT inhib: -3%; Tau fluor cs: -5%; TRb SRC2 PPI: 1%

What do the screens show for `COc1ccc(N=Nc2c(O)[nH]c(=S)[nH]c2=O)cc1`?
RGS12 GoLoco inh: 51%; Tau fibril FP: -4%; TR SRC2 fluor cs: -7%; Tau ThT inhib: 2.8µM*; Tau fluor cs: -10%; TRb SRC2 PPI: 7%

What do the screens show for `CCOP(=S)(OCC)SCCl`?
TR SRC2 fluor cs: -2%[201 µM]; TRb SRC2 PPI: 0%[201 µM]

What do the screens show for `CNC(=O)O/N=C(\C)SC`?
TR SRC2 fluor cs: 1%[201 µM]; TRb SRC2 PPI: 3%[201 µM]

Results for Brc1ccc(Oc2ccccc2)cc1 ?
TR SRC2 fluor cs: 0%[201 µM]; TRb SRC2 PPI: -3%[201 µM]

What do the screens show for `CCN(CC)c1ccc(/C=C2\C(=O)NC(=O)N(Cc3ccco3)C2=O)cc1`?
RGS12 GoLoco inh: 211%; Tau fibril FP: -3%; TR SRC2 fluor cs: inconclusive; Tau ThT inhib: inconclusive; Tau fluor cs: 3%; TRb SRC2 PPI: inconclusive

Results for CN1CCc2nc3sc(C#N)c(N)c3c(-c3cccs3)c2C1 ?
RGS12 GoLoco inh: 36%; Tau fibril FP: inconclusive; TR SRC2 fluor cs: -9%; Tau ThT inhib: 28µM*; Tau fluor cs: inconclusive; TRb SRC2 PPI: 0%

How did [Cu+2].[O-]c1cccc2cccnc12.[O-]c1cccc2cccnc12 do in these assays?
TR SRC2 fluor cs: -2%[201 µM]; TRb SRC2 PPI: 4%[201 µM]

What do the screens show for `O=C(O)c1cccc2c1NC(c1cccc([N+](=O)[O-])c1)C1CC(Sc3ccccc3[N+](=O)[O-])C(Cl)C21` (stereo unspecified)?
RGS12 GoLoco inh: 9%; Tau fibril FP: inconclusive; TR SRC2 fluor cs: -7%; Tau ThT inhib: 32µM*; Tau fluor cs: inconclusive; TRb SRC2 PPI: 5%

How did COc1cc(C=C(C#N)C#N)cc(O)c1O do in these assays?
RGS12 GoLoco inh: 17%; Tau fibril FP: 0%; TR SRC2 fluor cs: -6%; Tau ThT inhib: inconclusive; Tau fluor cs: -24%; TRb SRC2 PPI: -3%

What do the screens show for `COc1ccc(Nc2cc(C)c3cc(NC(=O)c4ccccc4Cl)ccc3n2)cc1`?
Tau fibril FP: inconclusive; TR SRC2 fluor cs: -22%; Tau ThT inhib: 4µM*; Tau fluor cs: 8.9µM*[quencher]; TRb SRC2 PPI: 9%

How did Nc1ccc2nonc2c1[N+](=O)[O-] do in these assays?
RGS12 GoLoco inh: 14µM*; Tau fibril FP: 3%; TR SRC2 fluor cs: -1%; Tau ThT inhib: -11%; Tau fluor cs: -3%; TRb SRC2 PPI: -4%

Results for N#CC(C#N)=Cc1ccc(O)c(O)c1 ?
RGS12 GoLoco inh: -5%; Tau fibril FP: inconclusive; TR SRC2 fluor cs: -3%; Tau ThT inhib: 14µM*!; Tau fluor cs: 11%; TRb SRC2 PPI: 6%

What do the screens show for `Cc1cc2c(C(C)C)c(O)c(O)c(C=O)c2c(O)c1-c1c(C)cc2c(C(C)C)c(O)c(O)c(C=O)c2c1O`?
RGS12 GoLoco inh: -6%; Tau fibril FP: 35µM*; TR SRC2 fluor cs: 25µM*![quencher]; Tau ThT inhib: 28µM*; Tau fluor cs: 16µM*[quencher]; TRb SRC2 PPI: inconclusive

What do the screens show for `CCOc1ccc(Cc2c(O)[nH]c(=O)[nH]c2=O)cc1`?
RGS12 GoLoco inh: 5%; Tau fibril FP: 25µM*; TR SRC2 fluor cs: 1%; Tau ThT inhib: 28µM*; Tau fluor cs: -14%; TRb SRC2 PPI: -20%

How did COc1cccc(N=Nc2c(O)[nH]c(=S)[nH]c2=O)c1 do in these assays?
RGS12 GoLoco inh: 25%; Tau fibril FP: -5%; TR SRC2 fluor cs: -9%; Tau ThT inhib: 7.1µM*; Tau fluor cs: -20%; TRb SRC2 PPI: -3%

What do the screens show for `CC(C)c1ccc(N2C(=O)NC(=O)/C(=C/C=C/c3ccco3)C2=O)cc1`?
RGS12 GoLoco inh: 126%; Tau fibril FP: 14µM*; TR SRC2 fluor cs: 10%; Tau ThT inhib: 14µM*; Tau fluor cs: -29%; TRb SRC2 PPI: 11%

How did CCCSP(=O)(OCC)Oc1ccc(Br)cc1Cl (stereo unspecified) do in these assays?
TR SRC2 fluor cs: 4%[201 µM]; TRb SRC2 PPI: 7%[201 µM]

How did N#CSCC(=O)N1c2ccccc2CCc2ccccc21 do in these assays?
RGS12 GoLoco inh: 9%; Tau fibril FP: inconclusive; TR SRC2 fluor cs: -2%; Tau ThT inhib: 14µM*; Tau fluor cs: -19%; TRb SRC2 PPI: 1%

Results for CC(=O)Nc1cccc([As](=O)(c2cccc(NC(C)=O)c2)c2cccc(NC(C)=O)c2)c1 ?
RGS12 GoLoco inh: 5µM*; Tau fibril FP: -5%; TR SRC2 fluor cs: 0%; Tau ThT inhib: -1%; Tau fluor cs: -2%; TRb SRC2 PPI: 4%

Results for CN1C(=O)NC(=O)/C(=C/c2ccc(C(=O)O)cc2)C1=O ?
RGS12 GoLoco inh: 1%; Tau fibril FP: 4%; TR SRC2 fluor cs: -3%; Tau fluor cs: inconclusive; TRb SRC2 PPI: -7%

What do the screens show for `Clc1ccc(C2(Cn3cncn3)CC(Br)CO2)c(Cl)c1` (stereo unspecified)?
TR SRC2 fluor cs: 0%[201 µM]; TRb SRC2 PPI: 3%[201 µM]

How did Nc1c(C(=O)Nc2ccc(Br)cc2F)sc2nc3c(cc12)N1CCC3CC1 do in these assays?
Tau fibril FP: -8%; TR SRC2 fluor cs: 10µM*[quencher]; Tau ThT inhib: -9%; Tau fluor cs: inconclusive; TRb SRC2 PPI: -2%

How did CON(C)C(=O)Nc1ccc(Br)cc1 do in these assays?
TR SRC2 fluor cs: 0%; TRb SRC2 PPI: 0%
